Experimental findings from the supplement of paper PMC6522484 are described below.

The test system of test [1] is DLD1. In words: cell viability (CellTiter-Glo) relative to plate median (fraction of plate median); higher = more viable cells. The settings on record: 5 µM; treatment time 24 h; reporter: 7TFP. An outline of the steps: (§1)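 After seeding in 384-well plates, colorectal cancer cell lines carrying stable lentiviral TCF/Wnt firefly luciferase reporters (7TFP or TCF4/Wnt) were left 24 h. Library compounds were then added at a final 5 µM for 24 h. A Tecan F500 reader measured firefly luciferase or CellTiterGlo luminescence on parallel plates, with each well normalised to the plate median by webcellHTS2 (additive, no log transformation), and two independent replicates averaged.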
(In general: Cellular ATP, detected with luciferase, serves as a proxy for viable cell number.)

Test [2] has as its system HCT116. Described as above. To be noted: 5 µM; treatment time 24 h; reporter: TCF4/Wnt. Put shortly: as §1
Test [3] relates to SW480. The test is described as above. The settings on record: 5 µM; treatment time 24 h; reporter: 7TFP. An outline of the steps: as §1
The subject of test [4] is DLD1. As to the kind of experiment: TCF/Wnt firefly luciferase reporter signal relative to plate median (fraction of plate median); higher = higher Wnt reporter signal. The settings on record: 5 µM; treatment time 24 h; reporter: 7TFP. Put shortly: as §1
Test [5] concerns SW480. Described as above. To be noted: 5 µM; treatment time 24 h; reporter: 7TFP. Put shortly:
as §1

± gives the standard deviation of the averaged measurements.

With `COc1ccc2c3c1O[C@H]1C[C@@H](O)C=C[C@@]31CCN(C)C2`, the cell viability in test [1] was found to be 1.04 ± 0.05; in test [2] it was 1 ± 0.081; in test [3] it was 1.03 ± 0.045. For the same compound, the “TCF/Wnt firefly luciferase reporter signal” value in test [4] worked out at 0.9965 ± 0.0021; in test [5], 1.05.
With `CC(=O)NS(=O)(=O)c1ccc(N)cc1`, the cell viability in test [1] is 1.07 ± 0.05; in test [2] it was 0.978 ± 0.088; in test [3], 1.05 ± 0.057. The “TCF/Wnt firefly luciferase reporter signal” value in test [4] was determined as 1.01 ± 0.22; in test [5], 0.854 ± 0.023.
For `COC(=O)c1cc(O)c(=O)c2c(O)c(O)ccc2c1` the same measures were 0.982 ± 0.096, 0.8955 ± 0.0021, 0.997 ± 0.033, 0.785 ± 0.037 and 0.951 ± 0.11.
On to `O=C(NC(Cc1cc(=O)[nH]c2ccccc12)C(=O)O)c1ccc(Cl)cc1` (stereo not given), for which the cell viability in test [1] is 0.93 ± 0.0071; in test [2], 0.975 ± 0.026; in test [3] it was 0.931 ± 0.024. Besides, the “TCF/Wnt firefly luciferase reporter signal” value in test [4] was 0.909 ± 0.064; in test [5], 0.818 ± 0.069.
For `COc1ccc(OC)c(C(O)CNC(=O)CN)c1` (stereo not given) the same measures were 0.944 ± 0.067, 0.912 ± 0.064, 1.03 ± 0.035, 1.06 ± 0.2 and 1.16 ± 0.092.
For `Cc1ncc(CO)c(CO)c1O` the same measures were 1.02 ± 0.033, 1.09 ± 0.17, 1.02 ± 0.014, 0.951 ± 0.11 and 0.9705 ± 0.0092.
Turning to `NS(=O)(=O)c1cc2c(cc1Cl)N=C(CSCc1ccccc1)NS2(=O)=O`, the values for the cell viability in test [1], in test [2] and in test [3] were 0.974 ± 0.079, 1.08 ± 0.014 and 0.974 ± 0.066, respectively. Also, the “TCF/Wnt firefly luciferase reporter signal” value amounted to 0.861 ± 0.04 in test [4] and 1.03 ± 0.042 in test [5].
For `CCCCCCCCCCCCCCC(C(=O)O)C(O)(CC(=O)OC)C(=O)O` (stereo not given) the same measures were 0.955 ± 0.05, 0.878 ± 0.017, 0.9505 ± 0.0064, 0.979 ± 0.086 and 0.947 ± 0.028.
For `CCOC(=O)[C@H](CCc1ccccc1)N[C@H]1CCc2ccccc2N(CC(=O)O)C1=O` the same measures were 0.871 ± 0.1, 0.899 ± 0.068, 1.02 ± 0.067, 1.045 ± 0.0071 and 1.01.
Consider `CC(=O)/N=c1/sc(S(N)(=O)=O)nn1C`, for which the cell viability in test [1] worked out at 0.987 ± 0.047; in test [2], 0.909 ± 0.13; in test [3], 1.01 ± 0.053. Further, the “TCF/Wnt firefly luciferase reporter signal” value in test [4] was found to be 0.865 ± 0.1; in test [5], 1.08 ± 0.099.
With `CC(=O)N[C@@H](CC(=O)c1ccccc1N)C(=O)O` [N-Acetyl-kynurenine], the cell viability amounted to 1.09 ± 0.12 in test [1], 1.12 ± 0.11 in test [2] and 1.01 ± 0.044 in test [3]. Also, the “TCF/Wnt firefly luciferase reporter signal” value in test [4] was 0.859 ± 0.17; in test [5], 1.05 ± 0.078.
For `C=C[C@@H](C1=CC(=O)C(OC)=C(OC)C1=O)c1ccccc1` the same measures were 0.903 ± 0.0057, 0.856 ± 0.11, 1.08 ± 0.014, 0.712 ± 0.033 and 0.907 ± 0.023.
For the compound `C#C[C@]1(O)CC[C@H]2[C@@H]3CCC4=Cc5oncc5C[C@]4(C)[C@H]3CC[C@@]21C`, the cell viability was 1.06 ± 0.021 in test [1], 0.936 ± 0.029 in test [2] and 1.01 ± 0.035 in test [3]. In addition, the figures for the “TCF/Wnt firefly luciferase reporter signal” value in test [4] and in test [5] were 1.04 and 0.817 ± 0.046, respectively.
For `CC(=O)Oc1cc(OC(C)=O)c2c(c1)O[C@H](c1ccc(OC(C)=O)c(OC(C)=O)c1)[C@H](OC(C)=O)C2` the same measures were 1 ± 0.055, 0.972 ± 0.15, 1.01 ± 0.016, 0.921 ± 0.044 and 1 ± 0.015.
